Results as given in ChEMBL document CHEMBL2218924, “A broad activity screen in support of a chemogenomic map for kinase signalling research and drug discovery” (Biochem J, 2013).

How the values were obtained:
[1] = biological target: Vascular endothelial growth factor receptor 3 (Homo sapiens) (UniProt P35916); conditions: at 10 µM
[2] = biological target: Macrophage colony-stimulating factor 1 receptor (Homo sapiens) (UniProt P07333); conditions: at 1 µM
[3] = biological target: Macrophage colony-stimulating factor 1 receptor (Homo sapiens) (UniProt P07333); conditions: at 10 µM
[4] = biological target: Tyrosine-protein kinase Fyn (Homo sapiens) (UniProt P06241); conditions: at 1 µM
[5] = biological target: Tyrosine-protein kinase Fyn (Homo sapiens) (UniProt P06241); conditions: at 10 µM
[6] = biological target: T1, Mitogen-activated protein kinase kinase kinase kinase 2 (Homo sapiens) (UniProt Q12851); conditions: at 1 µM
T1 sequence (whole entry): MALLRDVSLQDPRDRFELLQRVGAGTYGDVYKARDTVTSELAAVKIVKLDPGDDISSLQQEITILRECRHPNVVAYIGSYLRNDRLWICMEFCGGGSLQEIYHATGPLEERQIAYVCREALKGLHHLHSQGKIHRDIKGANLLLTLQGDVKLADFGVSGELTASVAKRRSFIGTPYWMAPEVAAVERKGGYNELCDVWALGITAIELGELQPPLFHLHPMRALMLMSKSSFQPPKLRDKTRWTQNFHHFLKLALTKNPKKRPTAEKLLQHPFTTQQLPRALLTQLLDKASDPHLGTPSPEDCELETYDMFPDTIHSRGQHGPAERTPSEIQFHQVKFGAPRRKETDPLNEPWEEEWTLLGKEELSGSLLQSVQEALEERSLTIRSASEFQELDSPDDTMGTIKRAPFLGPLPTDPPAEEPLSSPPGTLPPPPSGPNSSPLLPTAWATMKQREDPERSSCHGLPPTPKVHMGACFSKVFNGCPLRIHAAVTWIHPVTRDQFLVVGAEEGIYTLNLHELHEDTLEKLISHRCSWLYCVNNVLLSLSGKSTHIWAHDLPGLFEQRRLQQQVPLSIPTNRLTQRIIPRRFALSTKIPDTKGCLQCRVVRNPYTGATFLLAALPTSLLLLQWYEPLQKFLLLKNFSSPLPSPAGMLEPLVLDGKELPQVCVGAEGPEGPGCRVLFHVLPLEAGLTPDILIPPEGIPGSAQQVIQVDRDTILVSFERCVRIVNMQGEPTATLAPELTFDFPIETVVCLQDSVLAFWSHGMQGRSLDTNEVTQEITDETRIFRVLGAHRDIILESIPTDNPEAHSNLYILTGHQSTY

[7] = biological target: T1, Mitogen-activated protein kinase kinase kinase kinase 2 (Homo sapiens); conditions: at 10 µM
[8] = biological target: G protein-coupled receptor kinase 5 (Homo sapiens) (UniProt P34947); conditions: at 1 µM
[9] = biological target: G protein-coupled receptor kinase 5 (Homo sapiens) (UniProt P34947); conditions: at 10 µM
[10] = biological target: G protein-coupled receptor kinase 6 (Homo sapiens) (UniProt P43250); conditions: at 10 µM
[11] = biological target: T2, Rhodopsin kinase GRK7 (Homo sapiens) (UniProt Q8WTQ7); conditions: at 1 µM
T2 sequence (whole entry): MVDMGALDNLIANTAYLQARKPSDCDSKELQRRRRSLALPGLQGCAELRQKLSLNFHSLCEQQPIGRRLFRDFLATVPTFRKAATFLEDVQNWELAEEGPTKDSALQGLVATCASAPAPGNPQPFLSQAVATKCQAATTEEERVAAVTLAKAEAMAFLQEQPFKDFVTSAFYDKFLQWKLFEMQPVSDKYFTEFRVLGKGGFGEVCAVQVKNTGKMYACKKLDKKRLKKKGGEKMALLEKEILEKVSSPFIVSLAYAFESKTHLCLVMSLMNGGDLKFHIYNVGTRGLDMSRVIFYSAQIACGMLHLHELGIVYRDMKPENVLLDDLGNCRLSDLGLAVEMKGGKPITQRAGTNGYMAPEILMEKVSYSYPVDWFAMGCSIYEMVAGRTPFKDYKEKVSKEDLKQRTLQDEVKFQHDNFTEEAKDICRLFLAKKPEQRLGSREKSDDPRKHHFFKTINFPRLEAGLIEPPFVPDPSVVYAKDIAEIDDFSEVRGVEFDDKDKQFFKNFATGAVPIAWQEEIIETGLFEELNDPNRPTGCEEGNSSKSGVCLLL

[12] = biological target: T2, Rhodopsin kinase GRK7 (Homo sapiens); conditions: at 10 µM
[13] = biological target: Glycogen synthase kinase-3 alpha (Homo sapiens) (UniProt P49840); conditions: at 1 µM
[14] = biological target: Glycogen synthase kinase-3 alpha (Homo sapiens) (UniProt P49840); conditions: at 10 µM
[15] = biological target: Glycogen synthase kinase-3 beta (Homo sapiens) (UniProt P49841); conditions: at 1 µM
[16] = biological target: Glycogen synthase kinase-3 beta (Homo sapiens) (UniProt P49841); conditions: at 10 µM
[17] = biological target: Homeodomain-interacting protein kinase 1 (Homo sapiens) (UniProt Q86Z02); conditions: at 1 µM
[18] = biological target: Homeodomain-interacting protein kinase 1 (Homo sapiens) (UniProt Q86Z02); conditions: at 10 µM
[19] = biological target: Homeodomain-interacting protein kinase 2 (Homo sapiens) (UniProt Q9H2X6); conditions: at 1 µM
[20] = biological target: G protein-coupled receptor kinase 6 (Homo sapiens) (UniProt P43250); conditions: at 1 µM

Sequence of Tyrosine-protein kinase Fyn (Homo sapiens) (P06241 2-537 limits assumed): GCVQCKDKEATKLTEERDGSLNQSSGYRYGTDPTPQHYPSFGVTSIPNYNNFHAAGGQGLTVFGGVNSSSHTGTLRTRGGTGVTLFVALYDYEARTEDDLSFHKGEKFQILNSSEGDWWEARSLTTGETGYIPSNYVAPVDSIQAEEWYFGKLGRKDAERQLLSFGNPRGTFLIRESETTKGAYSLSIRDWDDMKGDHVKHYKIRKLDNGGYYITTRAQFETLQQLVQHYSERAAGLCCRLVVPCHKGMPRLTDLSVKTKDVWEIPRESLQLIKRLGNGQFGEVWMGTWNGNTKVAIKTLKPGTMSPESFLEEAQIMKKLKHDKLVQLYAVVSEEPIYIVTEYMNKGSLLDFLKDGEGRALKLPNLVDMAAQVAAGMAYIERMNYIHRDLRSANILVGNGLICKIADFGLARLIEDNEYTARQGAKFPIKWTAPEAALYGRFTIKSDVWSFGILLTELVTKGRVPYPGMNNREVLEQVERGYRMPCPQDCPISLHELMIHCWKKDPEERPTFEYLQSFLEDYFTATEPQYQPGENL
Sequence of G protein-coupled receptor kinase 5 (Homo sapiens) (P34947 whole entry, looked up): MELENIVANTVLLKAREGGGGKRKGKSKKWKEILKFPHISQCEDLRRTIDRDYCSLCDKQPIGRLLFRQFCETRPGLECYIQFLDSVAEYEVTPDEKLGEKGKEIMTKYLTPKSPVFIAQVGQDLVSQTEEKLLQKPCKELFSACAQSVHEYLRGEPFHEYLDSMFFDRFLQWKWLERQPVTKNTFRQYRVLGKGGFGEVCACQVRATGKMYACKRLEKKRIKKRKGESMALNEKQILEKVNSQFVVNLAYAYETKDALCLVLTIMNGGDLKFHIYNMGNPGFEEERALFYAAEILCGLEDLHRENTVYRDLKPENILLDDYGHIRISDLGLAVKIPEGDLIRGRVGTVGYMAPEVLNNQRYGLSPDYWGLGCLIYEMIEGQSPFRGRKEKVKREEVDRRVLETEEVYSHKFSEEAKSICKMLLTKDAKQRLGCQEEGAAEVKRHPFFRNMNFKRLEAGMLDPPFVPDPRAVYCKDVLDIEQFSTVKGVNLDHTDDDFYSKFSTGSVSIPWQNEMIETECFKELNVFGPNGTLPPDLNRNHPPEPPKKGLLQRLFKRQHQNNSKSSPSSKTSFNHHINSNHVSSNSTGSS
Sequence of Glycogen synthase kinase-3 alpha (Homo sapiens) (P49840 2-483 limits assumed): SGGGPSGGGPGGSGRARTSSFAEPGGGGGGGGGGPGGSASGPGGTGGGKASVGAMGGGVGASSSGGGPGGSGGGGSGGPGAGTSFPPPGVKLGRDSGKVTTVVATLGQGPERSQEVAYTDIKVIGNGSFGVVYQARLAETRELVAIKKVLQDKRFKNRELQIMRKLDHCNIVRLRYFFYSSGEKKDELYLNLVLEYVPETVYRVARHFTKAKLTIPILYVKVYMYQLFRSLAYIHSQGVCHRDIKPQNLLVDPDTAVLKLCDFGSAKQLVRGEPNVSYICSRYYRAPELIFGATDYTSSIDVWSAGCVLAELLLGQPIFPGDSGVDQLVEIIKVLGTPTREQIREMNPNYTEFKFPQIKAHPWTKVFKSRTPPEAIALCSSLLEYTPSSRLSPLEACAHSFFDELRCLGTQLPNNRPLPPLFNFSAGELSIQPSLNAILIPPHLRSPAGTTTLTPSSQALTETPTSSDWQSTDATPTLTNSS
Sequence of Macrophage colony-stimulating factor 1 receptor (Homo sapiens) (P07333 whole entry): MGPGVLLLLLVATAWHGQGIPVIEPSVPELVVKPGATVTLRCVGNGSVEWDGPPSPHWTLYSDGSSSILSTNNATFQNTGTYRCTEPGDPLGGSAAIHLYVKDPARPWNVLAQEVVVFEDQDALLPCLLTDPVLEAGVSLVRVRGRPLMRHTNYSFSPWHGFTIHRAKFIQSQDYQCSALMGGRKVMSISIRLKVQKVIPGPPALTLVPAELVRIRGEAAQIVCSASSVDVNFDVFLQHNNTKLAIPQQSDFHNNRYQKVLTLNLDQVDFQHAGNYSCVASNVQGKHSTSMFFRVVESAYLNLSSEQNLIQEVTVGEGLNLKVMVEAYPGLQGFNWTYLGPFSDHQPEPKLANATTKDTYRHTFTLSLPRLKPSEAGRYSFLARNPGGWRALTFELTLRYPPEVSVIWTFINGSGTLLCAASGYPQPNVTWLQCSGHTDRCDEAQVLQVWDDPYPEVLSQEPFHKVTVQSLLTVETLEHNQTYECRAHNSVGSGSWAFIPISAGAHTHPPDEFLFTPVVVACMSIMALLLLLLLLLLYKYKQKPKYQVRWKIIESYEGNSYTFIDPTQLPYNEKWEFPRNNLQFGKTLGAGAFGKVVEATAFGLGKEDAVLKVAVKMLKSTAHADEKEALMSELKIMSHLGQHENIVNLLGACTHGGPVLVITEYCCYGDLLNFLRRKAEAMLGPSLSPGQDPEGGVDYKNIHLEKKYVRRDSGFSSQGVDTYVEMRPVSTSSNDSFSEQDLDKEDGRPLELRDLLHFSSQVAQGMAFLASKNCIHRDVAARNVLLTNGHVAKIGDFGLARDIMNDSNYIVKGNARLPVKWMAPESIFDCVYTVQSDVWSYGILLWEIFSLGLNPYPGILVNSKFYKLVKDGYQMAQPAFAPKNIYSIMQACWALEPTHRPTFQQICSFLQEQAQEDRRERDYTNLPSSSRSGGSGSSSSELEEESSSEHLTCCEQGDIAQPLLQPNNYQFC
Sequence of G protein-coupled receptor kinase 6 (Homo sapiens) (P43250 whole entry, looked up): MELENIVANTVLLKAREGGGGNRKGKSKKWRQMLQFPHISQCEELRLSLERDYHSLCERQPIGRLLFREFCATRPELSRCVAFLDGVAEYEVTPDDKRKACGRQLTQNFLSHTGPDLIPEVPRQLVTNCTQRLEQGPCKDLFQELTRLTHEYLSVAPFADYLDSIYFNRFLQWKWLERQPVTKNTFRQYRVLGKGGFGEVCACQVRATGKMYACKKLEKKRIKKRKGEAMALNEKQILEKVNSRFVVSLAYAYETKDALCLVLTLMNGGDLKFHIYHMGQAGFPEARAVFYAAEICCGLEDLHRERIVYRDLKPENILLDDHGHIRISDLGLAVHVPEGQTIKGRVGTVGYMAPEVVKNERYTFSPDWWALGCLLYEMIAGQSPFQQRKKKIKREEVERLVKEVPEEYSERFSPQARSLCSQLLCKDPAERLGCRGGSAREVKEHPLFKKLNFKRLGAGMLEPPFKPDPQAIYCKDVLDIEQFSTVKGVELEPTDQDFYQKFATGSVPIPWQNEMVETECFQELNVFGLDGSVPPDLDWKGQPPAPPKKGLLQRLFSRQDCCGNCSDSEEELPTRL
Sequence of Glycogen synthase kinase-3 beta (Homo sapiens) (P49841 whole entry, looked up): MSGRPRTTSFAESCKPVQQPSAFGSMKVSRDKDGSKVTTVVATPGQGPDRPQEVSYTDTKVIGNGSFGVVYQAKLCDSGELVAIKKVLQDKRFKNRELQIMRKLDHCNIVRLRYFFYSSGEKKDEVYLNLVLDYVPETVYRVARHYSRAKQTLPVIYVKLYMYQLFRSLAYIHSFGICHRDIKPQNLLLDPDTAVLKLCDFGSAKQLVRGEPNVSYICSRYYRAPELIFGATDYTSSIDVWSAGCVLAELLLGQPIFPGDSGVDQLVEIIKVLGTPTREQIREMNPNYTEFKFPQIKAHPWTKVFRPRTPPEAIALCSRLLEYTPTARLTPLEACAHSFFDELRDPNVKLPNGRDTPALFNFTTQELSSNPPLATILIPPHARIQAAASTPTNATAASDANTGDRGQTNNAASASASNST
Sequence of Vascular endothelial growth factor receptor 3 (Homo sapiens) (P35916 whole entry): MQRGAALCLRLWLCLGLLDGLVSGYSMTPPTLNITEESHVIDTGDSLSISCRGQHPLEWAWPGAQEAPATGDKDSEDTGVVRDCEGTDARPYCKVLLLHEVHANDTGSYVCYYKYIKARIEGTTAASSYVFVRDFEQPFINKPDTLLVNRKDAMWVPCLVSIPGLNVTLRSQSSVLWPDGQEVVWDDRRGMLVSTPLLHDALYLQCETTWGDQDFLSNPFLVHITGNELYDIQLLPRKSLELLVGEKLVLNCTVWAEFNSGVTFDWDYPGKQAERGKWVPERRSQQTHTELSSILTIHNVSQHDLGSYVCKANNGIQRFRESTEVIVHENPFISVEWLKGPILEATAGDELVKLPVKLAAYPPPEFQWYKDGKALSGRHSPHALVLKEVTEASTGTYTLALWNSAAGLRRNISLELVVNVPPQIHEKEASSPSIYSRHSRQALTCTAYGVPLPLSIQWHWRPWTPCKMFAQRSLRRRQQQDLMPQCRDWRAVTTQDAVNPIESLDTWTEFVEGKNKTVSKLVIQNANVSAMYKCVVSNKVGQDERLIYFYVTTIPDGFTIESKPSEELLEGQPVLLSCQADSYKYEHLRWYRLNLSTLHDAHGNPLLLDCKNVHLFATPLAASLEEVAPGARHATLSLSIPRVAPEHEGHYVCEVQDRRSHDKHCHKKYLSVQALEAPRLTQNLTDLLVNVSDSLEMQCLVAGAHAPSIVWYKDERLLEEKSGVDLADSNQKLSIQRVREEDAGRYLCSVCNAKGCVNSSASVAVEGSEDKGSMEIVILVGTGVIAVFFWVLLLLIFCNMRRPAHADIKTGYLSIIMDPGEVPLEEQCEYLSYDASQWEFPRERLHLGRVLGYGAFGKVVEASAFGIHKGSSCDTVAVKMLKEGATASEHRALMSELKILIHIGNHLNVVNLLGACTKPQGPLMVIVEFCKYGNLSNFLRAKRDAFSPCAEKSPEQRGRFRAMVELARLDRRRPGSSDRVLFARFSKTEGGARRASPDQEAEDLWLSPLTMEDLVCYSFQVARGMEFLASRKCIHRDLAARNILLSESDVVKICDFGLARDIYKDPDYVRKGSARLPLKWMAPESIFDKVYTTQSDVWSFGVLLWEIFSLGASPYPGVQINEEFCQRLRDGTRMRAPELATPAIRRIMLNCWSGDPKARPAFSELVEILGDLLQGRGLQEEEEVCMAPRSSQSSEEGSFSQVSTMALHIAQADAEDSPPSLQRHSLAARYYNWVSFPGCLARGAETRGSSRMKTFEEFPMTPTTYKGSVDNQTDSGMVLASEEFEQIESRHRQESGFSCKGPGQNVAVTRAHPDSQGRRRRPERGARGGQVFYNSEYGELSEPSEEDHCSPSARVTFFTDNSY

Q: How did the residual activity [1] turn out when `O=C1Nc2ccc3ncsc3c2/C1=C/c1c[nH]cn1` was run?
A: The residual activity was 0%.

Q: And the residual activity [2]?
A: The residual activity was 22%.

Q: And the residual activity [3]?
A: The residual activity was 3%.

Q: What about the residual activity [4] of the same compound?
A: Its residual activity is 46%.

Q: And the residual activity [5]?
A: The residual activity was 12%.

Q: And the residual activity [6]?
A: Its residual activity is 7%.

Q: And the residual activity [7]?
A: The residual activity was 1%.

Q: What about the residual activity [8] of the same compound?
A: Its residual activity is 71%.

Q: What about the residual activity [9] of the same compound?
A: The residual activity was 25%.

Q: What about the residual activity [10] of the same compound?
A: Its residual activity is 60%.

Q: What about the residual activity [11] of the same compound?
A: The residual activity was 63%.

Q: And the residual activity [12]?
A: Its residual activity is 20%.

Q: What about the residual activity [13] of the same compound?
A: Its residual activity is 4%.

Q: And the residual activity [14]?
A: Its residual activity is 1%.

Q: What about the residual activity [15] of the same compound?
A: Its residual activity is 4%.

Q: What about the residual activity [16] of the same compound?
A: The residual activity was 0%.

Q: What about the residual activity [17] of the same compound?
A: Its residual activity is 64%.

Q: And the residual activity [18]?
A: Its residual activity is 26%.

Q: What about the residual activity [19] of the same compound?
A: Its residual activity is 32%.

Q: Which results are given for `COc1ccc2c(c[n+](C)c3c4cc5c(cc4ccc23)OCO5)c1OC`?
A: residual activity [1]: 62%; residual activity [2]: 87%; residual activity [3]: 74%; residual activity [4]: 92%; residual activity [5]: 63%; residual activity [7]: 72%; residual activity [9]: 82%; residual activity [20]: 96%; residual activity [10]: 93%; residual activity [11]: 99%; residual activity [12]: 91%; residual activity [13]: 126%; residual activity [15]: 97%; residual activity [16]: 83%

Q: Which residual activity [8] does the source give for `Nc1nc(Nc2ccc(S(N)(=O)=O)cc2)nn1C(=S)Nc1c(F)cccc1F` here?
A: Its residual activity is 77%.

Q: Which residual activity [8] does the source give for `Cc1nc2cc3nc(-c4cccs4)cnc3cc2n1C` here?
A: The residual activity was 113%.

Q: What about the residual activity [20] of the same compound?
A: Its residual activity is 103%.

Q: With `O=Nc1c(-c2c(O)[nH]c3ccccc23)[nH]c2ccccc12` as the compound, how does the residual activity [8] read?
A: Its residual activity is 92%.

Q: And the residual activity [20]?
A: The residual activity was 81%.

Q: Which residual activity [8] does the source give for `Cn1cc(/C=C2\C(=O)Nc3ccc(S(N)(=O)=O)cc32)c2ccccc21` here?
A: Its residual activity is 62%.

Q: And the residual activity [20]?
A: Its residual activity is 96%.

Q: Which results are given for `O=C1NC(=O)c2cc(Nc3ccc(F)cc3)c(Nc3ccc(F)cc3)cc21`?
A: residual activity [8]: 104%; residual activity [20]: 85%

Q: Which residual activity [8] does the source give for `O=c1cc(-c2cccc3c2Sc2ccccc2S3)oc(N2CCOCC2)c1` here?
A: The residual activity was 99%.

Q: What about the residual activity [20] of the same compound?
A: Its residual activity is 100%.

Q: With `CC(=O)O/N=C1\C(=C2\C(=O)Nc3cc(Br)ccc32)Nc2ccccc21` as the compound, how does the residual activity [8] read?
A: The residual activity was 98%.

Q: What about the residual activity [20] of the same compound?
A: The residual activity was 86%.

Q: Which results are given for `CC(C)[C@H](CO)Nc1nc(Nc2cc(N)cc(Cl)c2)c2ncn(C(C)C)c2n1`?
A: residual activity [8]: 89%; residual activity [20]: 90%

Q: Which residual activity [8] does the source give for `Nc1cccc(-c2cc3c(Oc4cccc(O)c4)ncnc3[nH]2)c1` here?
A: Its residual activity is 92%.

Q: And the residual activity [20]?
A: The residual activity was 93%.

Q: What does the source list for `O=C(O)c1ccc2c3c1cccc3c(=O)n1c3ccccc3nc21`?
A: residual activity [8]: 95%; residual activity [20]: 100%

Q: `Oc1ccc(-c2nc(-c3ccc(F)cc3)c(-c3ccncc3)[nH]2)cc1` was tested. Which residual activity [8] did it give?
A: Its residual activity is 109%.

Q: And the residual activity [20]?
A: The residual activity was 109%.

Q: Which results are given for `Nc1ncnc2c1c(-c1ccc(Oc3ccccc3)cc1)cn2C1CCCC1`?
A: residual activity [8]: 103%; residual activity [20]: 92%

Q: Which results are given for `O=C1Nc2cc(Br)ccc2/C1=C1/Nc2ccccc2/C1=N\O`?
A: residual activity [8]: 89%; residual activity [20]: 89%

Q: For `CC(C)c1nn(-c2c(Cl)cccc2Cl)c2nc(Cc3ccc(OCCO)cc3)[nH]c(=O)c12`, which residual activity [8] is on record?
A: The residual activity was 101%.

Q: What about the residual activity [20] of the same compound?
A: Its residual activity is 96%.

Q: How did the residual activity [8] turn out when `O=C1c2ccccc2-[n+]2ccc3c([nH]c4ccccc43)c21` was run?
A: The residual activity was 91%.

Q: And the residual activity [20]?
A: Its residual activity is 88%.

Q: Which results are given for `NC(=O)Nc1sc(-c2ccc(F)cc2)cc1C(N)=O`?
A: residual activity [8]: 93%; residual activity [20]: 85%

Q: For `NC(=O)c1ccc2[nH]c(-c3ccc(Oc4ccc(Cl)cc4)cc3)nc2c1`, which residual activity [8] is on record?
A: Its residual activity is 93%.

Q: What about the residual activity [20] of the same compound?
A: Its residual activity is 93%.

Q: With `Cc1ccc(S(=O)(=O)/C=C/C#N)cc1` as the compound, how does the residual activity [8] read?
A: Its residual activity is 96%.

Q: And the residual activity [20]?
A: The residual activity was 92%.

Q: For `Oc1n[nH]c2nnc(-c3c(-c4ccccc4)nn4ccccc34)cc12`, which residual activity [8] is on record?
A: The residual activity was 87%.

Q: What about the residual activity [20] of the same compound?
A: The residual activity was 83%.

Q: With `C[C@@H](N)[C@H]1CC[C@H](C(=O)Nc2ccncc2)CC1` as the compound, how does the residual activity [8] read?
A: The residual activity was 92%.

Q: What about the residual activity [20] of the same compound?
A: The residual activity was 106%.

Q: With `O=C(NC(NC(=S)Nc1ccc(F)c([N+](=O)[O-])c1)C(Cl)(Cl)Cl)C(c1ccccc1)c1ccccc1` (configuration not stated) as the compound, how does the residual activity [8] read?
A: Its residual activity is 90%.

Q: And the residual activity [20]?
A: The residual activity was 100%.

Q: `COc1cc2ncnc(N3CCN(C(=O)Nc4ccc(Oc5ccccc5)cc4)CC3)c2cc1OC` was tested. Which residual activity [8] did it give?
A: Its residual activity is 95%.

Q: What about the residual activity [20] of the same compound?
A: Its residual activity is 85%.

Q: What does the source list for `O=C1NC(=O)c2c1c1c3ccccc3[nH]c1n1cncc21`?
A: residual activity [8]: 83%; residual activity [20]: 82%

Q: Which residual activity [8] does the source give for `O=c1cc(N2CCNCC2)oc2c(-c3ccccc3)cccc12` here?
A: The residual activity was 81%.

Q: What about the residual activity [20] of the same compound?
A: Its residual activity is 102%.

Q: How did the residual activity [8] turn out when `CCN(CC)CCNC(=O)c1c(C)[nH]c(/C=C2\C(=O)Nc3ccc(Cl)cc32)c1C` was run?
A: Its residual activity is 68%.

Q: And the residual activity [20]?
A: Its residual activity is 68%.

Q: How did the residual activity [8] turn out when `O=[N+]([O-])c1ccc(-c2nc(-c3ccc(F)cc3)c(-c3ccncc3)[nH]2)cc1` was run?
A: The residual activity was 101%.

Q: And the residual activity [20]?
A: The residual activity was 102%.

Q: `COc1ccc(CNc2nc(N(CCO)CCO)nc3c2ncn3C(C)C)cc1` was tested. Which residual activity [8] did it give?
A: Its residual activity is 89%.

Q: What about the residual activity [20] of the same compound?
A: Its residual activity is 95%.

Q: Which residual activity [8] does the source give for `CCCCc1c(-c2ccc(O)cc2)[nH]c2nccnc12` here?
A: The residual activity was 93%.

Q: And the residual activity [20]?
A: Its residual activity is 98%.

Q: For `CC(C)n1cnc2/c(=N/c3cccc(Cl)c3)nc(NCCO)[nH]c21`, which residual activity [8] is on record?
A: The residual activity was 92%.

Q: What about the residual activity [20] of the same compound?
A: Its residual activity is 90%.

Q: With `O=C1NC(=O)/C(=C\c2ccc3nccnc3c2)S1` as the compound, how does the residual activity [8] read?
A: The residual activity was 103%.

Q: And the residual activity [20]?
A: Its residual activity is 90%.
